# Experimental data from PubChem BioAssay.
# The source made the active and inactive calls.
# Key:
# [1] = system: PRMT1 (protein arginine N-methyltransferase 1); assay: small molecules binding arginine methyltransferase PRMT1 – biochemical, small-molecule microarray, 635 nm fluorescence, primary screen (AID 1088); details: higher = more signal;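 note: binding of Prmt1 protein to compounds spotted on small-molecule microarray slides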
# [2] = growth effects on S. cerevisiae YJM789 – YJM789 clinical isolate, OD600, 24 h, basal, primary screen (AID 1089); details: higher = more signal, called active from +8 up or from −8 down;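 note: growth of clinical yeast isolate S. cerevisiae YJM 789 seeded 1000 cells per well; test concentration not given here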
# [3] = S. pombe growth modifiers, basal conditions – strain 972, OD600, 24 h, no modulator, primary screen (AID 1090);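 note: basal condition with compound alone and no growth modifier present; test concentration not given here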; details: S. pombe 972 growth, higher = more signal, called active from +8 up or from −8 down
# [4] = budding yeast growth modifiers under rapamycin – strain BY4716, OD600, 96 h, primary screen (AID 1091); note: test concentration not given here; details: S. cerevisiae BY4716 + rapamycin, higher = more signal, called active from +8 up or from −8 down
# [5] = target: Torsin-1A-interacting protein 2 (Homo sapiens) (UniProt Q8NFQ8); assay: small molecules binding lysate-expressed LULL1 – cell lysate, human LULL1 lysate, 635/667 nm fluorescence, primary screen (AID 1092); details: small-molecule microarray, hLULL1 lysate binding, 635 nm fluorescence; higher = more signal;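 note: probe is lysate of COS7 cells overexpressing human LULL1; score merges per-feature 667 nm fluorescence with signal-to-noise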
# Torsin-1A-interacting protein 2 (Homo sapiens), sequence (Q8NFQ8 whole entry, looked up): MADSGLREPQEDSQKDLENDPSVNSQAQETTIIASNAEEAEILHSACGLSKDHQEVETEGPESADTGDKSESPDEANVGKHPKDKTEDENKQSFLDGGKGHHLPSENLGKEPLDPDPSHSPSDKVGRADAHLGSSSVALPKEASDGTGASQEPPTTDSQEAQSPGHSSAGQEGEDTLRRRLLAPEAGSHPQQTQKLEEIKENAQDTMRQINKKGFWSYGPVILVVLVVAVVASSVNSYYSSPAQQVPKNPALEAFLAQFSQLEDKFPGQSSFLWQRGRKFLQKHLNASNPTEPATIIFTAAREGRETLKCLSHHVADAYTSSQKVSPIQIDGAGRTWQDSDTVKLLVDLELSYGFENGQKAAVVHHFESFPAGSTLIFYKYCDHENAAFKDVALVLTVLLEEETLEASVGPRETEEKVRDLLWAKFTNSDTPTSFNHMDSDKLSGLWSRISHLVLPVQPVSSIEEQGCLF
# [6] = optical density change of DRC41 E. coli – strain DRC41, OD650, 24 h, E. coli filamentation project, primary screen (AID 1093);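 note: MC1000 strain lacking acrAB efflux and sulA so SOS filamentation is blocked; test concentration not given here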; details: E. coli DRC41 growth, higher = more signal, called active from +8 up or from −8 down
# [7] = probe aLefty2 binding to arrayed compounds – biochemical, biotinylated probe, 635/667 nm fluorescence, primary screen (AID 1094); details: small-molecule microarray, higher = more signal;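 note: score merges spot fluorescence near 667 nm with spot signal-to-noise ratio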
# [8] = system: Noggin (protein binding on small-molecule microarray); assay: small molecules binding Noggin protein – biochemical, 635/667 nm fluorescence, primary screen (AID 1095); details: 635 nm fluorescence, higher = more signal;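 note: score merges 667 nm feature fluorescence with signal to noise over triplicate slides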
# [9] = target: Neurogenic locus notch homolog protein 3 (Homo sapiens) (UniProt Q9UM47); assay: small molecules binding NOTCH3 protein – biochemical, 635/667 nm fluorescence, primary screen (AID 1096); details: small-molecule microarray, 635 nm fluorescence, higher = more signal
# Neurogenic locus notch homolog protein 3 (Homo sapiens), sequence (Q9UM47 whole entry, looked up): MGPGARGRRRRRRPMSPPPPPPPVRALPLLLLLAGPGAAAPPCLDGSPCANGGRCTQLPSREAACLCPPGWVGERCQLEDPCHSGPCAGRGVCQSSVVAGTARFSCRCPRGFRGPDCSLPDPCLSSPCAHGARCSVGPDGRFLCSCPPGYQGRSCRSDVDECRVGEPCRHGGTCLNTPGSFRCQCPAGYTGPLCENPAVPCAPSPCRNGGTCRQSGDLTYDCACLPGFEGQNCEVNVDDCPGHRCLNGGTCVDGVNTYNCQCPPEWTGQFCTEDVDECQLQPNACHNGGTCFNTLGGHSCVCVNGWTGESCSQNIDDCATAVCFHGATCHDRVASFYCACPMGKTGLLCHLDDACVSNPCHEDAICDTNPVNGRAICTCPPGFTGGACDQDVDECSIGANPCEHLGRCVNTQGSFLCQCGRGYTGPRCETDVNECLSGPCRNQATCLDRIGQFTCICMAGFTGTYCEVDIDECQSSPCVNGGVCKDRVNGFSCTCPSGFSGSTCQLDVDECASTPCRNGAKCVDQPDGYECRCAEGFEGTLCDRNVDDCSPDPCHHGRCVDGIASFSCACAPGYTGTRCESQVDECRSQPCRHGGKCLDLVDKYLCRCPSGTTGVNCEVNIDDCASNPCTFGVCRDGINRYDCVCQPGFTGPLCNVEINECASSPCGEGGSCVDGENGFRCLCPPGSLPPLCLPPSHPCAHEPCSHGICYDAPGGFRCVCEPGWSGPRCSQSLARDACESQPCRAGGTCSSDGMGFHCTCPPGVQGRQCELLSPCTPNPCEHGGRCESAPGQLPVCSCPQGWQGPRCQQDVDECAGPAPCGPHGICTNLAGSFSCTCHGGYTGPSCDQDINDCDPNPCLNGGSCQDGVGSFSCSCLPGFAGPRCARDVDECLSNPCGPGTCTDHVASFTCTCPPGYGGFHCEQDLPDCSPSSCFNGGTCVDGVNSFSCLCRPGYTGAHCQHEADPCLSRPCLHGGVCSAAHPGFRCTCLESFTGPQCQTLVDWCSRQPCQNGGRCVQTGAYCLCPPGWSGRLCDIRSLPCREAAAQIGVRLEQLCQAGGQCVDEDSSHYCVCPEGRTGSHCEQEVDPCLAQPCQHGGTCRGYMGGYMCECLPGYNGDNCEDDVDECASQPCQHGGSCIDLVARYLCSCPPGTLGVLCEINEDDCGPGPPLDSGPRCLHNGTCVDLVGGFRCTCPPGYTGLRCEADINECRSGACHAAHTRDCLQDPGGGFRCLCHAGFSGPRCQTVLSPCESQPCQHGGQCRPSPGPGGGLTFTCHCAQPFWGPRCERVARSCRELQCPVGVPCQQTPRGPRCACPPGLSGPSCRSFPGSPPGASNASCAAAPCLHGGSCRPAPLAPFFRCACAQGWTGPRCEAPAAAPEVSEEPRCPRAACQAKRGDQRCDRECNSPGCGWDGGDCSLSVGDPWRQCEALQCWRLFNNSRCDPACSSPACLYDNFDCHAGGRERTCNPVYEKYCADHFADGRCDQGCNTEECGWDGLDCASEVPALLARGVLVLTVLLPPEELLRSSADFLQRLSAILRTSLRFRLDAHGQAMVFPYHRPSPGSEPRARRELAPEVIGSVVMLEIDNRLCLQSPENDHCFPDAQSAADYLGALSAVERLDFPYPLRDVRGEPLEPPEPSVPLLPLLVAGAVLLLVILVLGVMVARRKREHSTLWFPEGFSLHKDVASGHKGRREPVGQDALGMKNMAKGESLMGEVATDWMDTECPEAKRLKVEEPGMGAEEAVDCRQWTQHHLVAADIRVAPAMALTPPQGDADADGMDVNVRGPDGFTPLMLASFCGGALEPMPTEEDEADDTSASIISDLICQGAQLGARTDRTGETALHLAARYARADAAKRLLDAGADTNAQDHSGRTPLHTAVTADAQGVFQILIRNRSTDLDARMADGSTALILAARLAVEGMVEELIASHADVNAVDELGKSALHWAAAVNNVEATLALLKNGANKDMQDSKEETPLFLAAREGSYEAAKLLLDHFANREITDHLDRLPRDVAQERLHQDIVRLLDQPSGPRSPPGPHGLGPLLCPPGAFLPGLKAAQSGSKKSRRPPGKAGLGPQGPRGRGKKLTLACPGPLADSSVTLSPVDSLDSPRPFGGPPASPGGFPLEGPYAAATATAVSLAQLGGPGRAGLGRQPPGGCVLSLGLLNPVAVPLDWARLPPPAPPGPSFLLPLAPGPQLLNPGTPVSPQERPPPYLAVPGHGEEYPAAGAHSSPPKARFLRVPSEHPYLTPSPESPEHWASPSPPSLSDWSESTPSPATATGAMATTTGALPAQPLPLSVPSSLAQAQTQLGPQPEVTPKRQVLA
# [10] = probe aEGFR binding to arrayed compounds – biochemical, biotinylated probe, 635/667 nm fluorescence, primary screen (AID 1097); details: small-molecule microarray, higher = more signal;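 note: probe is a biotinylated anti-EGFR antibody binding compounds printed on slides; score combines fluorescence near 667 nm and signal to noise of each spot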
# [11] = system: Plasmodium falciparum Sir2 (PF13_0152, Sir2A); assay: Plasmodium falciparum Sir2A binding compounds – biochemical, small-molecule microarray, 635 nm fluorescence, primary screen (AID 1098); details: fluorescence 635 nm, higher = more signal;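 note: score merges spot fluorescence intensity with its signal-to-noise ratio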
# [12] = probe aDKK1 binding to arrayed compounds – biochemical, biotinylated probe, 635/667 nm fluorescence, primary screen (AID 1099); details: small-molecule microarray, higher = more signal;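 note: score merges 667nm spot fluorescence with signal to noise across triplicate slides; reference of the scale not given here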
# [13] = probe aCHRDL2 binding to arrayed compounds – biochemical, biotinylated probe, 635/667 nm fluorescence, primary screen (AID 1100); details: small-molecule microarray, higher = more signal
# [14] = change in splice reporter luminescence, either direction, cell-based, HEK293, spliceosome inhibition project, primary screen (AID 1101); details: HEK293 splicing luciferase reporter, 24 h, higher = more signal, called active from +8 up or from −8 down;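 note: HEK293 cells carrying a splicing-competent luciferase reporter gene; test concentration not given here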
# [15] = target: Fibroblast growth factor 10 (Homo sapiens) (UniProt O15520); assay: compounds binding fibroblast growth factor 10 – biochemical, small-molecule microarray, 635 nm fluorescence, primary screen (AID 1102); details: FGF10 binding, fluorescence 635 nm, higher = more signal
# Fibroblast growth factor 10 (Homo sapiens), sequence (O15520 whole entry, looked up): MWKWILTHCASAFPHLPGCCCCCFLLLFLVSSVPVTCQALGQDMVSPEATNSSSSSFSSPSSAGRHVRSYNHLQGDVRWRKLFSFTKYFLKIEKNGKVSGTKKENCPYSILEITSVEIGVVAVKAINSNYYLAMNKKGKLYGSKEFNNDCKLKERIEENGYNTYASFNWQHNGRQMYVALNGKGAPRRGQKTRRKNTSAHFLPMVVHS
# [16] = system: glycogen synthase kinase-3 (GSK3A per assay name; protocol says GSK3B); assay: compounds binding glycogen synthase kinase-3 – biochemical, small-molecule microarray, 635 nm fluorescence, GSK3A, primary screen (AID 1103); details: fluorescence 635 nm, higher = more signal; note: the record names both GSK3A and GSK3B
# [17] = target: Epidermal growth factor receptor (Homo sapiens) (UniProt P00533); assay: compounds binding epidermal growth factor receptor – biochemical, small-molecule microarray, 635 nm fluorescence, primary screen (AID 1104); details: EGFR binding, higher = more signal;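 note: score merges 667 nm emission intensity with spot signal to noise over triplicate slides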
# Epidermal growth factor receptor (Homo sapiens), sequence (P00533 whole entry, looked up): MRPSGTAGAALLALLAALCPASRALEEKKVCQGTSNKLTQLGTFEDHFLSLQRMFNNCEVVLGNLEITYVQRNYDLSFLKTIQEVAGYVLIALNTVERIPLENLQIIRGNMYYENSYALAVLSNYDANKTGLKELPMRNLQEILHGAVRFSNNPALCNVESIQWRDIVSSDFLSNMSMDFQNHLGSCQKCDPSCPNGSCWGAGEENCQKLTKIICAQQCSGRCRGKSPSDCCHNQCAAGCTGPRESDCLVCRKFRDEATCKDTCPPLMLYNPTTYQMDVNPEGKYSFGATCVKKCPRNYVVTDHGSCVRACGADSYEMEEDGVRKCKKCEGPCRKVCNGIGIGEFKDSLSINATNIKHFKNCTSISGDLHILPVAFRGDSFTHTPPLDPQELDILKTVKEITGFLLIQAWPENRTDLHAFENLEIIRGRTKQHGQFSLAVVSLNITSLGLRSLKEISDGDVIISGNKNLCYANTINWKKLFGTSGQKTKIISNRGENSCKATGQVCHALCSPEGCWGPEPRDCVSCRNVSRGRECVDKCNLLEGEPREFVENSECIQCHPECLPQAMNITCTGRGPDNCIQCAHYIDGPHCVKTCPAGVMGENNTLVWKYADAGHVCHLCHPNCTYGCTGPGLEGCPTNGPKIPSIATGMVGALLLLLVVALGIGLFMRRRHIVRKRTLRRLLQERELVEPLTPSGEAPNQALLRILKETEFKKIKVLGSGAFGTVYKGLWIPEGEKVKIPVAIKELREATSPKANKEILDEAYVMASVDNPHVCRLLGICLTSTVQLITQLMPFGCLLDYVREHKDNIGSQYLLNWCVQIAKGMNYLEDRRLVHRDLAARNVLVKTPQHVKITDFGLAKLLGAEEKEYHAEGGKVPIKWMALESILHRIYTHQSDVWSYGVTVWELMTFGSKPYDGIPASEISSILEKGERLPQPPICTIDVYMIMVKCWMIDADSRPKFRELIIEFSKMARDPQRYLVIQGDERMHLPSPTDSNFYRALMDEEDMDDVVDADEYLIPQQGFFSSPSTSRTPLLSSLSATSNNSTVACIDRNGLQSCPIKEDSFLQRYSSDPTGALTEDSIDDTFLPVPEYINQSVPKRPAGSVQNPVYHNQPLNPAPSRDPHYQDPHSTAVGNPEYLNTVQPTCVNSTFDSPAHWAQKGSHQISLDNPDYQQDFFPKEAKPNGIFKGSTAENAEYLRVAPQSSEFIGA
# [18] = target: Follistatin-related protein 3 (Homo sapiens) (UniProt O95633); assay: compounds binding follistatin-related protein 3 – biochemical, small-molecule microarray, 635 nm fluorescence, primary screen (AID 1105); details: FSTL3 binding, higher = more signal;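 note: score merges emission near 667 nm and signal to noise per printed spot across three slides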
# Follistatin-related protein 3 (Homo sapiens), sequence (O95633 whole entry, looked up): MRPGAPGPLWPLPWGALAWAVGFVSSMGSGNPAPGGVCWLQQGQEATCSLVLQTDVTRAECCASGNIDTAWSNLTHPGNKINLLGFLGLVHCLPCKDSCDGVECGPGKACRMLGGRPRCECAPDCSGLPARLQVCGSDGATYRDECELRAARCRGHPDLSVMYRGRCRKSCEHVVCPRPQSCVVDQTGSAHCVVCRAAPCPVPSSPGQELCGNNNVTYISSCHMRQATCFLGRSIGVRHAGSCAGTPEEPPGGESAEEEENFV
# [19] = target: Dickkopf-related protein 1 (Homo sapiens) (UniProt O94907); assay: small molecules binding DKK1 protein – biochemical, small-molecule microarray, 635 nm fluorescence scan, primary screen (AID 1106); details: higher = more signal;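 note: score merges emission near 667 nm with signal to noise over three replicate slides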
# Dickkopf-related protein 1 (Homo sapiens), sequence (O94907 whole entry, looked up): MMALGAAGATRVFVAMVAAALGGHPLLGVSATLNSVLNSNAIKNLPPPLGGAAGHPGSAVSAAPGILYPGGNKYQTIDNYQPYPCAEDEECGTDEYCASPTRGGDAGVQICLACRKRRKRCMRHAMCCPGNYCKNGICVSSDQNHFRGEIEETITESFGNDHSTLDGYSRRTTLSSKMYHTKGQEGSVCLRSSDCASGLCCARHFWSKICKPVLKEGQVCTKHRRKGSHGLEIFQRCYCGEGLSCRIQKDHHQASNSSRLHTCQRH
# [20] = system: Inhibin beta A chain (activin A); assay: small molecules binding activin A – biochemical, small-molecule microarray, 635 nm fluorescence scan, primary screen (AID 1107); details: INHBA, higher = more signal;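 note: mouse activin A protein probed at 4.33 µg/mL on printed slides; score merges bound-protein fluorescence near 667 nm with spot signal-to-noise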
SMILES,composite z-score [1],z-score [2],z-score [3],z-score [4],composite z-score [5],z-score [6],composite z-score [7],composite z-score [8],composite z-score [9],composite z-score [10],composite z-score [11],composite z-score [12],composite z-score [13],z-score [14],composite z-score [15],composite z-score [16],composite z-score [17],composite z-score [18],composite z-score [19],composite z-score [20]
O=C1O[C@H](c2ccccc2)[C@H](c2ccccc2)N2[C@H]1[C@@H](C(=O)NC[C@H](O)c1ccccc1)[C@]1(C(=O)Nc3ccc(C#CCCO)cc31)[C@H]2c1ccccc1OCCO,1.54,1.14 (inactive),-2.23 (inactive),3.41 (inactive),2.22,1.19 (inactive),-0.0499,0.795,0.325,-0.139,1.51,-0.232,0.558,0.0927 (inactive),0.458,-0.495,-0.297,0.577,-0.515,0.205
C=CC(CO)NC(=O)OCC1c2ccccc2-c2ccccc21 (stereo not given),-0.341,-1.2 (inactive),-0.0715 (inactive),-0.29 (inactive),-0.652,-0.77 (inactive),-0.145,0.497,0.493,-0.0192,0.193,-0.291,-0.475,0.406 (inactive),0.324,0.365,0.674,0.608,0.554,0.26
Cc1ccc(S[C@]2(C(=O)NCCCN(C)C)CC(=O)N(Cc3ccccc3Cl)[C@@H]2c2ccc(CO)cc2I)cc1,-0.338,0.641 (inactive),-2.52 (inactive),1.43 (inactive),0.605,0.562 (inactive),0.258,-0.845,-1.22,-0.209,-0.393,0.844,0.864,-1.53 (inactive),-1.29,-1.19,-1.3,-0.551,-1.39,1.4
NC(=O)[C@@]1(CCS(=O)(=O)c2ccccc2)COC(c2ccc(OCCCO)cc2)=N1,-0.617,-0.0133 (inactive),-0.213 (inactive),0.0084 (inactive),1.28,0.817 (inactive),0.158,-0.0167,-0.57,-0.0826,1.35,0.628,0.831,0.129 (inactive),0.19,-0.123,-0.143,-0.232,-0.526,1.21
C=CCC(OC(C)=O)[C@@H]1[C@@H](N(Cc2cccc3ccccc23)C(=O)c2ccc(C)cc2)c2cc(OCCCO)ccc2N1C(=O)c1ccc2ccccc2n1 (stereo not given in full),0.56,-2.04 (inactive),0.378 (inactive),-0.6 (inactive),0.563,1.21 (inactive),0.0748,0.708,0.209,-0.0437,0.206,-0.16,0.322,-1.47 (inactive),0.0635,0.104,0.386,0.29,0.145,0.863
CCOC(=O)C1=C(C(=O)OCC)N(S(=O)(=O)CC[Si](C)(C)C)[C@H](c2ccccc2)CC1,1.03,0.807 (inactive),1.83 (inactive),1.85 (inactive),1.84,-0.219 (inactive),0.138,0.472,1.07,0.108,0.461,0.879,0.845,0.37 (inactive),0.8,1,0.313,0.971,-0.111,0.955
[N-]=[N+]=NCc1ccccc1C[C@]1(C(=O)NCc2ccccc2)N=C(c2ccc(OCCCO)cc2)O[C@H]1c1ccccc1CN=[N+]=[N-],1.37,1.27 (inactive),0.736 (inactive),22.6 (active),3.25,1.79 (inactive),-0.106,-0.243,0.561,0.0506,1.03,1.22,0.889,-1.33 (inactive),-0.0516,0.412,-0.253,0.0358,-0.726,0.794
CCCC=C(CCC)[C@@H](NS(=O)(=O)c1ccc(Cl)cc1)c1ccccc1,0.61,0.286 (inactive),0.319 (inactive),1.61 (inactive),1.1,-0.829 (inactive),-0.0916,-0.135,-0.682,-0.125,0.6,0.619,0.951,-1.69 (inactive),-0.686,-1.03,-0.972,-1.29,-0.979,0.351
CC(C)C[C@@H]1NC(=O)[C@H]2C[C@@H](C(=O)NCCCCCCNC(=O)CS)[C@@H](c3ccc(O)cc3)N2C1=O,1.54,0.107 (inactive),0.673 (inactive),0.185 (inactive),2.91,0.205 (inactive),-0.101,1.14,0.589,-0.0594,1.47,-0.0603,-0.121,-0.0594 (inactive),1.13,1.25,1.08,1.03,0.868,-1.17
COC(=O)[C@@]1(Cc2ccc(OC)cc2)[C@H]2c3cc(C(=O)N4CCCC4)n(CCc4ccc(OC)c(Br)c4)c3C[C@H]2CN1C(=O)c1ccccc1,-1.11,0.0024 (inactive),0.111 (inactive),-0.751 (inactive),3.27,0.615 (inactive),0.153,-0.802,-0.0445,-0.0357,1.31,0.801,0.904,-0.947 (inactive),0.714,-0.199,0.0993,-0.457,-0.858,1.03
